Source: PubChem BioAssay (National Center for Advancing Translational Sciences (NCATS))
TSG101-PTAP inh: blocks PTAP/TSG101 interaction to inhibit HIV-1 budding. 340,000 tested, under 10 active. Q99816. AID 493005. Fluorescence polarization, FITC-PTAP peptide / Tsg101 binding. Potency, µM (titrated, usually from 115 µM), without a hit: at the top dose activity change, negative = inhibition, usual class: inhibitors; active = well fitted inhibition curve with a large enough effect in the main read-out, with a control signal flat, not every such curve was filed as active; inconclusive = small, poorly fitted or top-dose-only effect, or effect the other way, or a change in a side signal; inactive = no such curve, though single readings can be large or run the other way; also: % of control where 0% means no effect
Target sequence (Q99816 whole entry, looked up): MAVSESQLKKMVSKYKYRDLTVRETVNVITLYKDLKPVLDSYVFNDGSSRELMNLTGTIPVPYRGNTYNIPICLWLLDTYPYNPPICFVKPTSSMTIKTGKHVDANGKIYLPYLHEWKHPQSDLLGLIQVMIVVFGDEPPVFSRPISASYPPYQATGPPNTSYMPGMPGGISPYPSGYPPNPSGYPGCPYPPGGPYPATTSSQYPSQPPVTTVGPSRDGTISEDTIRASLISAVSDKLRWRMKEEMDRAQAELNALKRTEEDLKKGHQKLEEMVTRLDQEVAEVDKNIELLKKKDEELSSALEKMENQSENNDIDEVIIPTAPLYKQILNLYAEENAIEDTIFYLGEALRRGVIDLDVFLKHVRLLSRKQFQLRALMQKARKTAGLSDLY
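Steps: Tsg101 binding domain dispensed (10 uM final), compounds pinned in DMSO, FITC-labeled PTAP-motif peptide added (50 nM final); after 20 min binding at room temperature, polarization measured.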
Eya2 phos inh: Eya2 (human) phosphatase inhibition; recombinant Eya2, OMFP fluorescence dephosphorylation (OMFP is methylfluorescein phosphate); Potency, µM (titrated, usually from 76.9 µM), inactives show at the top dose activity, negative = inhibition, usual class: inhibitors; 0.006% of 330,000 active; also: % is scaled to controls: 0 for no effect and ±100 for the full control effect
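Eya2 protein (added as 0.2 uM solution) was preincubated with compound for 10 min at ambient temperature in 50 mM HEPES pH 7.5, 50 mM NaCl, 5 uM MgCl2, 0.05% BSA, 1 mM DTT. OMFP (added at 50 uM) then reacted 10 min; fluorescence read at 485/525 nm.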
12-LOX inh: inhibitors of human 12S-lipoxygenase ALOX12. purified 12hLO, xylenol orange hydroperoxide absorbance. Potency, µM (highest dose often 108 µM), for inactives: top-dose activity change, negative = inhibition, most hits filed as inhibitors. 1.1% of 580,000 active. AID 1671190; also: % is scaled to controls: 0 for no effect and ±100 for the full control effect
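Purified human 12hLO at 150 nM in 25 mM Hepes, 0.01% Triton X-100, pH 7.0, preincubated 15 min at room temperature with compound. Reaction started with 40 uM arachidonic acid, 30 min at room temperature. Hydroperoxide measured by Fe-xylenol orange, 573/405 nm absorbance ratio.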
USP2a inh: USP2a (human) protease inhibition. 0.01% of 330,000 active. Potency, µM (doses to about 38.3 µM), without a hit: top-dose activity change, negative = inhibition, actives largely listed as inhibitors. USP2 core, Ub-CHOP2 coupled fluorogenic reporter, 485/531;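 also: plate controls were DMSO wells for no effect and full inhibition by NEM control for full effect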
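Deubiquitinase activity read as fluorescence (485/531 nm) after Ub-CHOP2 cleavage activates the enterokinase reporter on its substrate; USP2 core 10nM, Ub-CHOP2 and substrate 25nM each, 30min compound preincubation then 60min RT; data normalized to NEM, curves fitted.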
* hit, by the source's call; ! = a repeat was not active; [ ] = another dose, or the depositor's remark. Compounds with a hit are over-represented: about 1.1% of the library has one in this group of screens. Unless noted, calls follow the shape of the dose curve; as a rule, active = well fitted curve in the direction sought with a large enough effect; inconclusive = small, poorly fitted or top-dose-only effect, or another doubt; inactive = no such curve, though single readings can be large; an effect the other way counts as inactive or inconclusive. Potency is read from the fitted curve at half-maximal effect.

Screening Clc1ccccc1C1Cn2cnc(-c3nc(-c4ccccn4)no3)c2CO1 (stereo unspecified) returned 12-LOX inh 75.8%.
OC1CCN(c2cc(N3CCOC(c4ccc(F)cc4)C3)ncn2)CC1 (stereo unspecified) was read as 12-LOX inh 45.5%.
For Cc1ccc(C)n1C1C(=O)N(C)c2ccc(Cl)cc21 (stereo unspecified) the results were 12-LOX inh 44.7µM*.
For O=C(c1ccccc1)N1Cc2ccccc2CC2(CCN(Cc3ccccn3)C2)C1 (stereo unspecified) the results were 12-LOX inh -16.9%[6.33 µM].
Screening COc1ccc(C(=O)N2CCC3(CC2)N=C(c2ccc(Br)cc2)NO3)cc1 returned 12-LOX inh 29.1%.
CC(=O)NC(c1ccccc1)c1cc(Cl)c2cccnc2c1O (stereo unspecified) was read as TSG101-PTAP inh 0.6%, Eya2 phos inh -1.5%, 12-LOX inh -3.9% and USP2a inh 1.9%.
`COC(=O)c1c(NC(=S)Nc2cc(OC)c(Cl)cc2OC)sc2c1CCCCC2` gave TSG101-PTAP inh 0.2%, Eya2 phos inh 4.4%, 12-LOX inh 39.8µM* and USP2a inh -11.1%.
Screening COCc1nc(-c2ccc(OC3CCN(C(=O)c4nn(C)c5ccccc45)C3)cc2)no1 (stereo unspecified) returned 12-LOX inh 20.4%.
Screening CCN(CC)c1ccc(/C=N/NS(=O)(=O)c2ccc(Cl)cc2)cc1 returned 12-LOX inh 31.6µM*.
`COc1ccc(CC(C(=O)Nc2ccc(OC)cc2)c2nn[nH]n2)cc1` (stereo unspecified) gave TSG101-PTAP inh -8.8%, Eya2 phos inh 10.8%, 12-LOX inh 4.47µM* and USP2a inh -0.3%.
For CCN1CCN(CC(O)COc2cccc(CNC3(c4ccccc4)CC3)c2)CC1 (stereo unspecified) the results were 12-LOX inh 14.1%.
For Nc1cc(Cc2ccccc2)ccc1O the results were TSG101-PTAP inh -7.7% and 12-LOX inh 5.62µM*.
For CCOC(=O)C1=C(C)OC(N)=C(C#N)C1c1ccsc1 (stereo unspecified) the results were TSG101-PTAP inh -3.9%, Eya2 phos inh -9.7%, 12-LOX inh -1.6% and USP2a inh 3.9%.
N#C/C(=C\c1ccccn1)c1nc2ccccc2s1 was read as TSG101-PTAP inh inconclusive, Eya2 phos inh 16.0%, 12-LOX inh 31.6µM* and USP2a inh 8.9%.
For S=c1nccc(-c2ccccc2)[nH]1 the results were 12-LOX inh 12.6µM*.
COC(=O)c1ccc(/C=C(\C#N)c2nc3ccccc3s2)cc1 was read as TSG101-PTAP inh 0.6%, Eya2 phos inh 12.0%, 12-LOX inh inconclusive and USP2a inh 6.4%.
Screening Cc1ccc(-c2n[nH]c(=S)n2/N=C/c2ccc(C)s2)cc1 returned TSG101-PTAP inh -3.1%, Eya2 phos inh 4.5%, 12-LOX inh 15.8µM* and USP2a inh -1.4%.
Screening CCOC(=O)NC(=O)/C(C#N)=N\Nc1cccc(Cl)c1 returned TSG101-PTAP inh 2.2%, Eya2 phos inh -1.2%, 12-LOX inh 0.398µM* and USP2a inh 3.6%.
`Cc1ccc(CNC(=S)Nc2ccccc2Cl)cc1` gave 12-LOX inh 44.7µM*.
CN(CC(=O)NC1(C#N)CCCCC1)Cc1ccc(C(F)(F)F)cc1 was read as 12-LOX inh 28.2µM*.
For CC1=C[C@@H](CN2CCN(c3ccccc3)CC2)[C@H](C(C)C)C[C@H]1Cc1nnc(-c2cncn2C)o1 the results were 12-LOX inh 5.2%.
`CC(C)Cn1nc(C(=O)Nc2ccc(Br)cc2F)c2ccccc2c1=O` gave 12-LOX inh 33.2%.
For Cc1ccc(-c2csc(Nc3ccc(S(N)(=O)=O)cc3)n2)cc1C the results were 12-LOX inh 44.7µM*.
Screening Cc1ccc2[nH]c3c(c2c1)CN(C(=O)CN1CCN(c2cccc(C)c2C)CC1)CC3 returned TSG101-PTAP inh -13.9%, Eya2 phos inh -22.6%, 12-LOX inh 39.8µM* and USP2a inh -0.2%.
COc1ccc2c(c1)CCCN2C(=O)c1cc2cc(Cl)ccc2nc1C was read as 12-LOX inh 44.7µM*.
Screening CCC(=O)Nc1cccc(NC(=S)NC(=O)c2cccc(C)c2)c1 returned TSG101-PTAP inh 0.8%, Eya2 phos inh -3.9%, 12-LOX inh 35.5µM* and USP2a inh 0.3%.
For CCC1(C)NC(=O)N(NC(=O)CCc2c[nH]c3ccccc23)C1=O (stereo unspecified) the results were 12-LOX inh 21.8%.
`COC(=O)c1ccccc1NC(=S)NC(=O)c1ccccc1C` gave Eya2 phos inh 15.3%, 12-LOX inh -15.8% and USP2a inh 1.6%.
O=C1c2nc3cc(-c4ccco4)[nH]n3c(=O)c2CN1Cc1ccccc1 was read as TSG101-PTAP inh 0.7%, Eya2 phos inh 1.9%, 12-LOX inh 22.4µM* and USP2a inh 2.1%.
`Cc1ccc(N/N=C/c2ccncc2)cc1` gave TSG101-PTAP inh -5.4%, Eya2 phos inh -3.1%, 12-LOX inh inconclusive and USP2a inh 2.6%.
`OC(CC(O)c1ccccc1)c1ccccc1` (stereo unspecified) gave TSG101-PTAP inh 1.3% and 12-LOX inh 1.7%.
Cc1ccccc1C(=O)NC(=S)Nc1ccccc1C(=O)O was read as TSG101-PTAP inh -3.8%, Eya2 phos inh 3.1%, 12-LOX inh 44.7µM* and USP2a inh -1.6%.
`O=[N+]([O-])c1cc(Cl)c(O)c2ncccc12` gave TSG101-PTAP inh -5.9%, Eya2 phos inh -14.6%, 12-LOX inh 5.62µM* and USP2a inh -2.6%.
Cn1ccc(C(=O)N2CC(CNc3ccccc3)C3(C2)CN(c2ccccc2)C3)n1 (stereo unspecified) was read as 12-LOX inh -42.7%[176 µM].
Screening Cc1c(Cl)cccc1NC(=S)NCCc1ccc(C(F)(F)F)cc1 returned TSG101-PTAP inh -0.4%, Eya2 phos inh -12.7%, 12-LOX inh 39.8µM* and USP2a inh -6.9%.
COc1ccccc1COC(=O)N/C=C/c1ccco1 was read as TSG101-PTAP inh -0.9%, Eya2 phos inh 1.3%, 12-LOX inh 50.1µM* and USP2a inh -0.7%.
For COc1ccccc1-c1cc2c(nc1-c1ccccc1)nc(C(=O)NC1CCN(C)CC1)n2C the results were 12-LOX inh 56.2%.
